The results in this text go back to PubChem BioAssay.

Calls of active or inactive are those of the source.

Assay [1] is described as follows: small molecules captured by biotinylated probe aFSTL3 – biochemical, small-molecule microarray, fluorescence 635/667, stem cell growth factor project, primary screen (AID 1064).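 Further: measures binding of the biotinylated anti-FSTL3 antibody to printed compounds.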 The following applies: higher = more signal.
A short description of assay [2]: binders from COS7 lysate, DM2A8 probe, primary screen, torsin A project, cell lysate, small-molecule microarray, fluorescence 635/667 (AID 1065). Conditions: higher = more signal, COS7 lysate expressing mutant human TOR1A.
A short description of assay [3]: small molecules captured by biotinylated probe aFGF2 – biochemical, small-molecule microarray, fluorescence 635/667, stem cell growth factor project, primary screen (AID 1067).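 Further: measures binding of biotinylated aFGF2 protein to printed compounds on slides; z-score merges feature fluorescence and signal-to-noise across triplicate slides.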 Conditions: higher = more signal.
Assay [4] is described as follows: small molecules captured by biotinylated probe aFGF10 – biochemical, small-molecule microarray, fluorescence 635/667, stem cell growth factor project, primary screen (AID 1071).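 Further: score merges 667 nm spot intensity and signal to noise from triplicate slides.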 Conditions: higher = more signal.
For assay [5], the target named is Neurogenic locus notch homolog protein 2 (Homo sapiens) (UniProt Q04721). Kind of assay: small molecules binding Notch2 protein – biochemical, small-molecule microarray, 635 nm fluorescence, stem cell growth factors, primary screen (AID 1073). The following applies: higher = more signal.
The target in assay [6] is Pro-neuregulin-1, membrane-bound isoform (Homo sapiens) (UniProt Q02297). The experiment in a line: small molecules binding neuregulin-1 protein – biochemical, small-molecule microarray, fluorescence 635/667, psychiatric disease protein project, primary screen (AID 1075).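 Further: score combines 667 nm spot fluorescence with signal to noise.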 The following applies: NRG1 binding, 635 nm fluorescence, higher = more signal.
The test system of assay [7] is Neuregulin-1 EGF-like domain. The experiment in a line: small molecules binding NRG1 EGF domain – biochemical, small-molecule microarray, 635 nm fluorescence, primary screen (AID 1081).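 Further: binding of the protein to compounds printed on small-molecule microarray slides.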 Conditions: higher = more signal.
Assay [8] is described as follows: FRG1 expression reporter modulators in myotubes – cell-based, C2C12 myotubes, firefly/Renilla luciferase, luminescence, FRG1 inhibition for FSHD, primary screen (AID 1084). The following applies: FRG1 promoter luciferase, higher = more signal, called active from +8 up or from −8 down.
Assay [9] in a line: small molecules captured by biotinylated probe aFST – biochemical, small-molecule microarray, fluorescence 635/667, stem cell growth factor project, primary screen (AID 1086).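 Further: score merges 667 nm fluorescence with signal-to-noise of each printed compound spot.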 The following applies: higher = more signal.
A short description of assay [10]: binders of probe aHhip on microarray, primary screen, stem cell growth factor project, biochemical, small-molecule microarray, fluorescence 635/667 (AID 1087).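 Further: score merges spot fluorescence at 667nm with spot signal to noise ratio.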 The following applies: higher = more signal.
In assay [11] the test system is PRMT1 (protein arginine N-methyltransferase 1). The experiment in a line: small molecules binding arginine methyltransferase PRMT1 – biochemical, small-molecule microarray, 635 nm fluorescence, primary screen (AID 1088).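 Further: binding of Prmt1 protein to compounds spotted on small-molecule microarray slides.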 The following applies: higher = more signal.
Assay [12] in a line: growth effects on S. cerevisiae YJM789 – YJM789 clinical isolate, OD600, 24 h, basal, primary screen (AID 1089).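 Further: growth of clinical yeast isolate S. cerevisiae YJM 789 seeded 1000 cells per well; test concentration not given here.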 The following applies: higher = more signal, called active from +8 up or from −8 down.
Assay [13] in a line: S. pombe growth modifiers, basal conditions – strain 972, OD600, 24 h, no modulator, primary screen (AID 1090).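 Further: basal condition with compound alone and no growth modifier present; test concentration not given here.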 Conditions: S. pombe 972 growth, higher = more signal, called active from +8 up or from −8 down.
Assay [14] is described as follows: budding yeast growth modifiers under rapamycin – strain BY4716, OD600, 96 h, primary screen (AID 1091). Further: test concentration not given here. The following applies: S. cerevisiae BY4716 + rapamycin, higher = more signal, called active from +8 up or from −8 down.
Assay [15] deals with Torsin-1A-interacting protein 2 (Homo sapiens) (UniProt Q8NFQ8). The experiment in a line: small molecules binding lysate-expressed LULL1 – cell lysate, human LULL1 lysate, 635/667 nm fluorescence, primary screen (AID 1092).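 Further: probe is lysate of COS7 cells overexpressing human LULL1; score merges per-feature 667 nm fluorescence with signal-to-noise.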 The following applies: small-molecule microarray, hLULL1 lysate binding, 635 nm fluorescence; higher = more signal.
Assay [16] is described as follows: optical density change of DRC41 E. coli – strain DRC41, OD650, 24 h, E. coli filamentation project, primary screen (AID 1093).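 Further: MC1000 strain lacking acrAB efflux and sulA so SOS filamentation is blocked; test concentration not given here.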 Conditions: E. coli DRC41 growth, higher = more signal, called active from +8 up or from −8 down.
A short description of assay [17]: probe aLefty2 binding to arrayed compounds – biochemical, biotinylated probe, 635/667 nm fluorescence, primary screen (AID 1094).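 Further: score merges spot fluorescence near 667 nm with spot signal-to-noise ratio.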 The following applies: small-molecule microarray, higher = more signal.
Assay [18] has as its system Noggin (protein binding on small-molecule microarray). Kind of assay: small molecules binding Noggin protein – biochemical, 635/667 nm fluorescence, primary screen (AID 1095).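 Further: score merges 667 nm feature fluorescence with signal to noise over triplicate slides.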 The following applies: 635 nm fluorescence, higher = more signal.
Assay [19] addresses Neurogenic locus notch homolog protein 3 (Homo sapiens) (UniProt Q9UM47). The experiment in a line: small molecules binding NOTCH3 protein – biochemical, 635/667 nm fluorescence, primary screen (AID 1096). The following applies: small-molecule microarray, 635 nm fluorescence, higher = more signal.
Assay [20] is described as follows: probe aEGFR binding to arrayed compounds – biochemical, biotinylated probe, 635/667 nm fluorescence, primary screen (AID 1097).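 Further: probe is a biotinylated anti-EGFR antibody binding compounds printed on slides; score combines fluorescence near 667 nm and signal to noise of each spot.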 The following applies: small-molecule microarray, higher = more signal.

Chain of Neurogenic locus notch homolog protein 3 (Homo sapiens) (Q9UM47 whole entry, looked up): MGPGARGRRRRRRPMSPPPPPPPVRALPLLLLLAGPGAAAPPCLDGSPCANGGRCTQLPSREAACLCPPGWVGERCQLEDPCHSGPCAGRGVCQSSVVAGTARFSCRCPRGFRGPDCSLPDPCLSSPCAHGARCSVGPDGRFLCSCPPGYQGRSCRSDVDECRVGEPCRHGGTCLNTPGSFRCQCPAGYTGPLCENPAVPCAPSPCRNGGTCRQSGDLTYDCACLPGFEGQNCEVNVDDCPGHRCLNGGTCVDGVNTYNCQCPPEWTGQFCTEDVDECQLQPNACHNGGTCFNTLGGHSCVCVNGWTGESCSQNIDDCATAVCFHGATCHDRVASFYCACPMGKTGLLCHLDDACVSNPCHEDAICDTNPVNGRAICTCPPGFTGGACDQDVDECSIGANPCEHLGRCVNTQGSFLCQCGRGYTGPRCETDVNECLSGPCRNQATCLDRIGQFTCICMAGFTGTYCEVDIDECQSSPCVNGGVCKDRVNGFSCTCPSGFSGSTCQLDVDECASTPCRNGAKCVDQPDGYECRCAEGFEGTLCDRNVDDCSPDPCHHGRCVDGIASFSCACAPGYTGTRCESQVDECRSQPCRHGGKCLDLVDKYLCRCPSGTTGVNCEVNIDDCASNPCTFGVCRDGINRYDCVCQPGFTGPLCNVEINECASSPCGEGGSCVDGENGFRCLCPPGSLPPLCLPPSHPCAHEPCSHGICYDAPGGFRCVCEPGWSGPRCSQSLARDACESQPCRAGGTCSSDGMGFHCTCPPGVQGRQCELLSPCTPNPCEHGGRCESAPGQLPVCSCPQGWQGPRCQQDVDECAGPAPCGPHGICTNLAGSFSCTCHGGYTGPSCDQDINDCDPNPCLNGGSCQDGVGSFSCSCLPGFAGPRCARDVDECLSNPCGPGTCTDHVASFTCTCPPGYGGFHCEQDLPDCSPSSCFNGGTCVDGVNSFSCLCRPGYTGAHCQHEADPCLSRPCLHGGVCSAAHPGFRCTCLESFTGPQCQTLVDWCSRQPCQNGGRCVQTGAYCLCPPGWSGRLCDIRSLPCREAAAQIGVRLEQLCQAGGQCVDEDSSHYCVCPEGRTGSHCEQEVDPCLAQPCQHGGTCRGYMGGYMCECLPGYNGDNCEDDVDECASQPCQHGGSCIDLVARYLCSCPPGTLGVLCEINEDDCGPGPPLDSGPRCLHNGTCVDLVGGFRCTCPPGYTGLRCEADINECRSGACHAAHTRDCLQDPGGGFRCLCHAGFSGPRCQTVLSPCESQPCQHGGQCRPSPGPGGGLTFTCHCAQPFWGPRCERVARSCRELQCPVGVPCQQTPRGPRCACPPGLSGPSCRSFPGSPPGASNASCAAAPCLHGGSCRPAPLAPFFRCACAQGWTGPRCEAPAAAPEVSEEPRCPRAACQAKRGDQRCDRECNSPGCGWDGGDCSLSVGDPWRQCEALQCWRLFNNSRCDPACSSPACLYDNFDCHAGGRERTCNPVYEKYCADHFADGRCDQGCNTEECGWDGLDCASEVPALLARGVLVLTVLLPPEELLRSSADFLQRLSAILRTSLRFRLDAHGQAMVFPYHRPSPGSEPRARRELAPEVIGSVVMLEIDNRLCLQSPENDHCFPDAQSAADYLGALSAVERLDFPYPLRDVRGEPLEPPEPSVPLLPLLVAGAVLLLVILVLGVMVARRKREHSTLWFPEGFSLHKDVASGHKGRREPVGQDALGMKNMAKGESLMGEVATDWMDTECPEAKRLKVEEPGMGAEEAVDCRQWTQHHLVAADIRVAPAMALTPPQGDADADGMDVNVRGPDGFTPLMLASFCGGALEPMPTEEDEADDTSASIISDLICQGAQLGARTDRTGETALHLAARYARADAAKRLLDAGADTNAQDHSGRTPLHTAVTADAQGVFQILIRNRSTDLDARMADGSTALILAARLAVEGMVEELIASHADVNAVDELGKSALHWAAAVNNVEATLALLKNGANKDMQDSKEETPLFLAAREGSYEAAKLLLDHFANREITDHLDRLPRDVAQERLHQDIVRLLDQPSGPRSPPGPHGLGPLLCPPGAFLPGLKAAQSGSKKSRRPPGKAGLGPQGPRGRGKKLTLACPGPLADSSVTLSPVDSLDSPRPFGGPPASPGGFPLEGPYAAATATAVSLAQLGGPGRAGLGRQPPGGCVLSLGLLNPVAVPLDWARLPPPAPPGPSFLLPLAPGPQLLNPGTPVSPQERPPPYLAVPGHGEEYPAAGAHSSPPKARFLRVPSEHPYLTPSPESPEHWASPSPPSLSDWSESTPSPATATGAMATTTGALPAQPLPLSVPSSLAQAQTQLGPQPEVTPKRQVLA
Chain of Pro-neuregulin-1, membrane-bound isoform (Homo sapiens) (Q02297 whole entry, looked up, the tested form may be a part, canonical isoform): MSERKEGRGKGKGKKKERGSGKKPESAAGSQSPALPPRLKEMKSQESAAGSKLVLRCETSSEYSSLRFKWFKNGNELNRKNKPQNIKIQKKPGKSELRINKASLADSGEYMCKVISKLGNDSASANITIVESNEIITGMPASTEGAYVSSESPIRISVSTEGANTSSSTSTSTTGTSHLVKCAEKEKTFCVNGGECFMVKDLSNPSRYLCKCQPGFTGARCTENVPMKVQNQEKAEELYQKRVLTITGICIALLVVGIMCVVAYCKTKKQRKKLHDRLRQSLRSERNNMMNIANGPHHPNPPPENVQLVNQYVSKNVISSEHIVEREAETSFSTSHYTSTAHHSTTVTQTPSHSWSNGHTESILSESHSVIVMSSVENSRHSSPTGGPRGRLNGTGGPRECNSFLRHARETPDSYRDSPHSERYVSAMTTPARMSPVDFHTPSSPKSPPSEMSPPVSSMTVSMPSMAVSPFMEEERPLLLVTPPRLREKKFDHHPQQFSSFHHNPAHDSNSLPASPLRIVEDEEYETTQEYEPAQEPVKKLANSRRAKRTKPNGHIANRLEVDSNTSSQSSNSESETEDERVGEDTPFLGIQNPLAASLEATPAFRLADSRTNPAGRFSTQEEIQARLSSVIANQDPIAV
Chain of Torsin-1A-interacting protein 2 (Homo sapiens) (Q8NFQ8 whole entry, looked up): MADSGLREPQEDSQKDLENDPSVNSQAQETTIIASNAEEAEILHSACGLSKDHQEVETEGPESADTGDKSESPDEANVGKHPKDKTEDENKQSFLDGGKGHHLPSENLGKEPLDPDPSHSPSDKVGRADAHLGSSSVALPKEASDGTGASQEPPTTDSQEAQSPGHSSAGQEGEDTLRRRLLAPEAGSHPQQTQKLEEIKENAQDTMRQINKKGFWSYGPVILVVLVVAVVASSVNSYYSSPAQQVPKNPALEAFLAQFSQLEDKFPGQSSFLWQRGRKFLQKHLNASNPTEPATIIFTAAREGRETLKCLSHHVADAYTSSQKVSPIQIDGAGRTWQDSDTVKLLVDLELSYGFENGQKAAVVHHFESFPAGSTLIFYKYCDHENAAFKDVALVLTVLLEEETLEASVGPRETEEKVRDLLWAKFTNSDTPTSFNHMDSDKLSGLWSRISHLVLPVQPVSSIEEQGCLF

With `CC(C)C(=C=CC[C@H](O)c1ccc(OCCO)cc1)C[C@H](O)COCc1ccccc1`, the composite z-score was -0.254 in assay [1]; 1.75 in assay [2]; -0.128 in [3]; 0.411 in assay [4]; -0.438 in [5]; 0.639 in [6]. Moreover, the composite z-score in [7] is 1.09; in assay [9], -0.0173; in [10] it was -0.0994; in assay [11], 1.23; in [15], 1.76; in [17], -0.119. Besides, the results for the composite z-score in assay [18], in assay [19] and in assay [20] were 1.51, 0.229 and -0.166, respectively. For the same compound, the z-score in [8] is -1.37 (inactive); in [12], 1.09 (inactive); in [13], -2.45 (inactive); in assay [14] it was -0.668 (inactive); in assay [16], 0.775 (inactive).
With `COCCOC(=O)N1C(=O)[C@@]2(c3cc(C#CC4(O)CCCCCC4)ccc31)[C@H](c1ccccc1OCCO)N1[C@H](c3ccccc3)[C@H](c3ccccc3)OC(=O)[C@H]1[C@@H]2C(=O)Nc1nc2ccccc2s1`, the composite z-score in assay [1] is -0.172; in assay [2], 1.05; in assay [3], 0.0359; in assay [4], 0.659; in assay [5], 1.11; in assay [6], 0.41. For the same compound, the composite z-score is 1.26 in assay [7]; 0.325 in assay [9]; -0.121 in assay [10]; 1.55 in assay [11]; 2.09 in [15]; 0.0498 in assay [17]. Further, the composite z-score in [18] worked out at 0.724; in assay [19], 1.09; in [20] it was 0.0403. Moreover, the z-score in [8] is 1.54 (inactive); in [12], 2.04 (inactive); in assay [13], -0.312 (inactive); in [14] it was 3.94 (inactive); in assay [16], 2.69 (inactive).
`C=CCNC(=O)[C@H]1[C@@H]2C(=O)O[C@@H](c3ccccc3)[C@@H](c3ccccc3)N2[C@@H](c2ccccc2OCCO)[C@]12C(=O)N(C(=O)OCCOC)c1ccc(C#CCCO)cc12`: the composite z-score turned out to be 1.61 in assay [1]; 1.31 in [2]; 0.0603 in assay [3]; 0.853 in assay [4]; 0.83 in assay [5]; 0.79 in assay [6]. The composite z-score was 1.11 in assay [7]; 1.24 in [9]; 0.511 in [10]; 1.43 in assay [11]; 1.36 in [15]; 0.994 in [17]. The composite z-score in assay [18] was found to be 1.59; in assay [19], 1.12; in assay [20], 0.596. The z-score in assay [8] is -4.05 (inactive); in assay [12] it was 0.827 (inactive); in [13], -3.06 (inactive); in [14], 3.43 (inactive); in [16], 1.68 (inactive).
As for `CC(C)(C)OC(=O)CC[C@@]12N=C(c3ccc(OCCCO)cc3)O[C@@H]1c1ccccc1N(Cc1ccccc1)C2=O`, the composite z-score is 0.96 in [1]; 0.842 in assay [2]; -0.0481 in assay [3]; -0.422 in assay [4]; 0.246 in [5]; 0.778 in assay [6]. The composite z-score in [7] was 1.21; in [9], 0.439; in assay [10], -0.0645; in assay [11] it was 1.32; in [15], 3.26; in assay [17], 0.0622. The composite z-score is 0.753 in assay [18], 1.05 in assay [19] and -0.0497 in [20]. For the same compound, the z-score in assay [8] is -3.31 (inactive); in assay [12] it was 0.0492 (inactive); in assay [13] it was -1.2 (inactive); in assay [14] it was 3.98 (inactive); in [16] it was 1.55 (inactive).
`CCCCCN1CC=CC23O[C@@H]4/C=C\CCC(C)OC(=O)C4[C@H]2C(=O)N(CCCO)[C@@H]3C1=O` (stereo not given in full): the composite z-score in assay [1] is 0.499; in [2], 2.09; in [3] it was -0.128; in assay [4], -1.37; in [5], -1.28; in assay [6], 1.57. Besides, the composite z-score was 1.15 in [7]; -0.61 in assay [9]; -0.261 in [10]; -0.418 in assay [11]; 0.818 in assay [15]; -0.441 in assay [17]. In addition, the composite z-score in [18] is -1.44; in assay [19] it was -1.17; in [20], -0.262. In addition, the z-score in assay [8] is 0.356 (inactive); in [12], -1.3 (inactive); in assay [13] it was -1.58 (inactive); in assay [14] it was -0.544 (inactive); in [16], 1.77 (inactive).
